The values that follow come from PubChem BioAssay AID1727 (National Center for Advancing Translational Sciences (NCATS), 2009).

Molecules are shown by their SMILES. Unmarked numbers belong to inactive results. The source made the active and inactive calls. Calls come from the whole dose curve; as a rule, active = well fitted curve in the direction sought with a large enough effect; inactive = no such curve, though single readings can be large or run the other way.

Chain of Epidermal growth factor receptor (Homo sapiens) (P00533 whole entry L858R, looked up): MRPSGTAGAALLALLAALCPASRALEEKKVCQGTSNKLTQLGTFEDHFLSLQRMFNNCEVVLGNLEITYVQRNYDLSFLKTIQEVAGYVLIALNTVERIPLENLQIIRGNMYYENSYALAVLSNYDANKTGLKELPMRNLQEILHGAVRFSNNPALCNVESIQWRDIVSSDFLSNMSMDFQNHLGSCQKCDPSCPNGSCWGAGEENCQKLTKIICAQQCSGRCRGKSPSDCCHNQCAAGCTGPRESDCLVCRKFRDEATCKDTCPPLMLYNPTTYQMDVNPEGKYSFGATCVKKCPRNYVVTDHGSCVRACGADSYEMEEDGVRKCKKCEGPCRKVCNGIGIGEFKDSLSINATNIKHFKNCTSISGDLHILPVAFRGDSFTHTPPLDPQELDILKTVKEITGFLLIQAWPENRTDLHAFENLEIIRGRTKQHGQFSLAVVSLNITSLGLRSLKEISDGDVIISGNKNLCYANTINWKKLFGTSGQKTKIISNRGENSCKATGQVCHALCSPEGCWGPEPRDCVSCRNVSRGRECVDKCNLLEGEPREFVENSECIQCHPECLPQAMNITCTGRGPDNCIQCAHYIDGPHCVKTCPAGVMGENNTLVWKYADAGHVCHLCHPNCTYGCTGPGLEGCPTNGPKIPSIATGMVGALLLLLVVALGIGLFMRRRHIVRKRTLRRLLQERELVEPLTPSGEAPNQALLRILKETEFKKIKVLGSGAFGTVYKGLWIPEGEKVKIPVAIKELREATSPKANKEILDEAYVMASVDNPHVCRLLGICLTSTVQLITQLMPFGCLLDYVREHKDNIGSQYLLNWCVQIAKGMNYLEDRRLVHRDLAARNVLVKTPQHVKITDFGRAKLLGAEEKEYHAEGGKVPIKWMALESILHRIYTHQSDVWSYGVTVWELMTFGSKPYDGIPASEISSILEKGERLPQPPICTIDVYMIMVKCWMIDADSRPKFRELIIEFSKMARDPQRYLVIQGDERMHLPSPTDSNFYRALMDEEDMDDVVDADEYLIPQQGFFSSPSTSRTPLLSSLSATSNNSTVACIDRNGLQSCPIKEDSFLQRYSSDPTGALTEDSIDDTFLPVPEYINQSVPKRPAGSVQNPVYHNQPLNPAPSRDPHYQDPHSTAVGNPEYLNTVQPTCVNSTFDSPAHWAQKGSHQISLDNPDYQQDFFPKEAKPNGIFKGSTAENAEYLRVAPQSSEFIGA

This experiment deals with Epidermal growth factor receptor (Homo sapiens) (UniProt P00533). The experiment can be described thus: Assay for Inhibitors of the ERK Signaling Pathway using a Homogeneous Screening Assay: EGFR L858R Kinase Inhibition. The settings on record: EGFR L858R kinase biochemical inhibition assay; series mostly up to 21.9 µM; activity, negative = inhibition: at the top concentration. An excerpt:
qHTS Assay for Inhibitors of the ERK Signaling Pathway using a Homogeneous Screening Assay
NIH Chemical Genomics Center [NCGC]
NIH Molecular Libraries Screening Centers Network [MLSCN]
Assay Submitter (PI): Dr. Wei Zheng, NCGC/NIH
The Ras/extracellular-signal-regulated kinase (ERK) mitogen activated protein (MAP) kinase signaling pathway (ERK1/2 cascade) plays is a key role in transmitting signals from the cell surface to the nucleus (Nishida and Gotoh 1993; Chang and Karin, 2001). The cascade is initiated by the small G-protein Ras, which recruits Raf […], where activation occurs. Alternatively, this pathway can be activated by elevating intracellular cAMP.
Activation of the ERK pathway is essential in increased cell division and cell survival. Sustained and constitutive activation of the ERK pathway, however, has been linked to uncontrolled cell proliferation, increased cell survival, and tumor progression. Thus, the ERK has been as an attractive target for cancer chemotherapy in the past few years (Sebolt-Leopold and Herrera, 2004). Given its physiological and pathological importance, assessment of ERK phosphorylation has been broadly performed in both basic research and drug discovery. Most assays for the measurement of ERK phosphorylation use the antibody-based detection methods, such as western blot and ELISA. These assays require multiple reagent additions with cell wash steps and are not suitable for high-throughput screening.
The current cell-based ERK phosphorylation assay was performed using AlphaScreen platform. AlphaScreen is a two bead-based proximity-dependent chemical energy transfer luminescent assay platform. The assay reagents (ERK SureFire(TM) kit) were supplied from TGR BioSciences (Australia). In the presence of specific antibodies, phosphorylated ERK will bring "donor" and "acceptor" beads to a proximity range (<200 nm), and subsequently lead a chemical luminescent reaction upon exciting donor beads with 680 nm laser. To validate pathway hits from the cell-based assay, enzyme assays consisting of EGFR tyrosine kinase, Raf and MEK were used as a means of deciphering the enzymes of target for the prioritized group of compounds derived from the HEK-293 cell based assay. The compounds were tested against significant members of the ERK signaling pathway EGFR and EGFR mutants (EGFR L858R, EGFR T790M, and EGFR L858R T790M). In order to establish the specificity of the prioritized compounds for EGFR and EGFR mutants, the compounds were also assayed against other important ERK signaling pathway enzymes, c-RAF and MEK-1.
NCGC Assay Protocol Summary:
The HTRF kinase assay (components supplied as kit by Cisbio) was chosen for the EGFR and EGFR mutant enzyme assays that applied the time resolved fluorescence resonance energy transfer (TR-FRET) principle. A peptide substrate is labeled with a biotin that can bind to XL665 labeled streptavidin and the anti-phosphoresidue antibody is labeled with Eu+. Upon phosphorylation of the substrate, the antibody binds to phosphorylated substrate that enables TR-FRET detection in homogenous assay format.
An HTRF Kinease TK assay kit (Cisbio, Bedford, MA) was used to develop the EGFR and EGFR mutant assays (Harbert et al., 2008. Harbert C, Marshall J, Soh S, Steger K. Development of a HTRF Kinase Assay for Determination of Syk Activity. Current Chemical Genomics. 1: 20-26. 2008). EGFR and EGFR mutants were obtained from Invitrogen. The assay buffer was composed of 50 mM HEPES (pH 7.0), 5 mM MgCl2, 5mM DTT, 0.1 % NaN3, 0.1 % BSA and 0.1 mM orthovanadate.
The HTRF assays were preformed according to the HTRF Kinease TK kit. Optimization for each enzyme was preformed in 384 well format (data not included). All reagents were dispensed into 1536 well plates.
(1) Enzyme, […] EGFR at 3 nM final
(2) Compound, 22 nl, Library Compounds in 0.128 to 10 mM titration series or control
(3) Reagent, 1.5 ul 10 uM ATP and 0.25 uM substrate final
(4) Incubation for 30 min, Ambient conditions
[…]
Turning to `Cn1c(=O)[nH]c2nnc(-c3ccc(Cl)c(Cl)c3)nc2c1=O`, the “activity, negative = inhibition” value is -2.48% [at 65.8 µM].

With `Cn1nc(-c2ccc(Cl)cc2)nc2c(=O)n(C)c(=O)nc1-2`, the “activity, negative = inhibition” value was -1.74%. Consider `O=C1c2ccccc2C(=O)c2c(NCCCN(CCO)CCO)cccc21`, for which the “activity, negative = inhibition” value was -1.94%. For the compound `O=C1c2ccccc2C(=O)c2c1cccc2N1CCCC1`, the “activity, negative = inhibition” value was -7.13%. As to `Cn1nc(-c2ccccn2)nc2c(=O)n(C)c(=O)nc1-2`, the “activity, negative = inhibition” value was 3.73%. With `CN(C)c1cccc2c1C(=O)c1ccccc1C2=O`, the “activity, negative = inhibition” value was 0.987%. The same measure, in the same setting: the figure for `CCn1c(=O)c2[nH]c(-c3ccccc3)nc2n(CC)c1=O` is -11.3%; for `CCN(CC)CCC(=O)Nc1cccc2c1C(=O)c1ccccc1C2=O` it is -11.8%. Consider `CNc1cccc2c1C(=O)c1ccccc1C2=O`, for which the “activity, negative = inhibition” value was -2.12%. With `Fc1ccc(Nc2ncnc3sc4c(c23)CCC4)cc1F`, the Potency was 0.0447 µM (active). On the same count and under the same terms, with `Cc1ccc(NNc2c(C)nc3ccccc3nc2=O)cc1` the figure was 3.16 µM (active). On to `N#C/C(=C(/N)Sc1ccc(N)cc1)c1ccccc1C(F)(F)F`, for which the Potency entry is “inactive”. Still for that read-out and setting: with `Cc1nc2ccccc2nc(=O)c1NNc1ccccc1` the figure was 0.631 µM (active). Turning to `COc1ccc(C(=O)c2ccc(Cl)c([N+](=O)[O-])c2)cc1`, the “activity, negative = inhibition” value is -9.07%.

As to `Cc1ccc2nc(=O)c(NNc3ccccc3)cnc2c1`, the Potency was 0.631 µM (active). For the compound `O=C(Nc1nc(-c2ccccc2)cs1)c1ccc(N2CCOCC2)c([N+](=O)[O-])c1`, the “activity, negative = inhibition” value is -3.33% [at 65.8 µM].

As to `CS(=O)(=O)CCNCc1nc(-c2ccc3ncnc(Nc4ccc(OCc5cccc(F)c5)c(Cl)c4)c3c2)cs1`, the Potency is 0.0501 µM (active).
